Source: PubChem BioAssay (EPA / NIEHS)
The source made the active and inactive calls. The calls were made as follows: active = hit-call score of the fitted dose curve at least 0.9, where 1 is the maximum; inactive = score below 0.9.

Assay: APR_HepG2_CellCycleArrest_1hr: Apredica 1-hour HepG2 Assay for Cell Cycle Arrest (AID 2282666)
Settings: high-content imaging, actives raise or lower the signal
Procedure, shortened: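 Cell cycle arrest scored from nuclear DNA content (Hoechst 33342) using high-content imaging of fixed HepG2 cells after 1 h treatment across 0.39–200 uM, in duplicate. Gain or loss fitted relative to 0.5% DMSO.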

SMILES	outcome	AC50
COP(N)(=O)SC (stereo unspecified)	inactive	
CC1COC(Cn2cncn2)(c2ccc(Oc3ccc(Cl)cc3)cc2Cl)O1 (stereo unspecified)	inactive	
CCNc1nc(Cl)nc(NC(C)C)n1	inactive	
CCCCNC(=O)OCC#CI	inactive	
CCCC1COC(Cn2cncn2)(c2ccc(Cl)cc2Cl)O1 (stereo unspecified)	inactive	
CCCN(CCC)c1c([N+](=O)[O-])cc(S(N)(=O)=O)cc1[N+](=O)[O-]		108 µM (active)
COP(=S)(OC)Oc1nc(Cl)c(Cl)cc1Cl	inactive	
Cc1ccc(-c2c(Cl)nc(C#N)n2S(=O)(=O)N(C)C)cc1	inactive	
O=C(O)COc1nc(Cl)c(Cl)cc1Cl	inactive	
COc1nc(C)nc(NC(=O)NS(=O)(=O)c2ccccc2CCC(F)(F)F)n1	inactive	
Fc1ccc(Oc2ccnc3cc(Cl)cc(Cl)c23)cc1	inactive	
COc1nc(C)nc(NC(=O)NS(=O)(=O)c2ccccc2Cl)n1	inactive	
CC(C)C1(C)N=C(c2nc3ccccc3cc2C(=O)O)NC1=O (stereo unspecified)	inactive	
OC(c1ccc(Cl)cc1)(c1cncnc1)c1ccccc1Cl (stereo unspecified)	inactive	
C=CC1(C)OC(=O)N(c2cc(Cl)cc(Cl)c2)C1=O (stereo unspecified)	inactive	
Oc1ccccc1-c1ccccc1	inactive	
COC(=O)c1ccccc1C(=O)OC	inactive	
CCc1nn(C)c(C(=O)NCc2ccc(C(C)(C)C)cc2)c1Cl	inactive	
C=CCC1=C(C)[C@@H](OC(=O)[C@@H]2[C@@H](C=C(C)C)C2(C)C)CC1=O	inactive	
COC(=O)C(C)Oc1ccc(Oc2ccc(Cl)cc2Cl)cc1 (stereo unspecified)	inactive	
C#CCOS(=O)OC1CCCCC1Oc1ccc(C(C)(C)C)cc1 (stereo unspecified)	inactive	
